Results from PubChem BioAssay.
Inconclusive results are not listed. The source made the active and inactive calls.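 Rule for the calls, unless noted: active = normalized viability below 100% at a tested concentration; inactive = the rest.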

Key:
[1] = growth inhibition of DIPG glioma cells, dose response, cell-based, SU-DIPG-XVII, MIPE5.0, CellTiter-Glo, qHTS (AID 1347060; cut-off not given, nearly all actives have AC50 up to about 26 µM;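 for AC50: cells exposed to compound for 48 hours before viability readout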); conditions: SU-DIPG-XVII viability, CellTiter-Glo ATP luminescence
[2] = growth inhibition of DIPG glioma cells, dose response, cell-based, SU-DIPG-IV, MIPE4.0, CellTiter-Glo, qHTS (AID 1347063; cut-off not given, nearly all actives have AC50 up to about 30 µM;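 note: compound exposure lasted 48 hours before the viability readout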); conditions: SU-DIPG-IV viability, CellTiter-Glo ATP luminescence
[3] = viability loss in pontine glioma line – cell-based, SU-DIPG-XXV, MIPE5.0, CellTiter-Glo, qHTS, dose response (AID 1347065; cut-off not given, nearly all actives have AC50 up to about 26 µM;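 note: cells exposed to compound for 48 hours before ATP readout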); conditions: CellTiter-Glo ATP luminescence
[4] = SU-DIPG-VI glioma cell viability, MIPE4.0 library, CellTiter-Glo luminescence, qHTS (AID 1347066; cut-off not given, nearly all actives have AC50 up to about 30 µM;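 note: cells exposed to compound for 48 hours before readout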); conditions: CellTiter-Glo ATP luminescence
[5] = JHH-DIPG-1 glioma cell viability, MIPE5.0 library, CellTiter-Glo luminescence, qHTS (AID 1347067; cut-off not given, nearly all actives have AC50 up to about 26 µM;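 note: cells exposed to compound for 48 hours before readout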); conditions: JHH-DIPG-1 glioma viability, CellTiter-Glo ATP luminescence
[6] = SU-DIPG-XXV glioma cell viability, MIPE5.0 library, qHTS (AID 1347068; cut-off not given, nearly all actives have IC50 up to about 30 µM)
[7] = growth inhibition of DIPG glioma cells, dose response, cell-based, SU-DIPG-XIII, MIPE5.0, CellTiter-Glo, qHTS (AID 1347064; cut-off not given, nearly all actives have AC50 up to about 23 µM;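 for AC50: cells exposed to compound for 48 hours before the viability read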); conditions: SU-DIPG-XIII viability, CellTiter-Glo ATP luminescence
[8] = modifiers of HSF1 nuclear foci, imaging, Selleck Cancer Library (AID 1347162; in the data active = plate-normalised HSF1 focus index below about 0.46); conditions: human cells, at 10 µM; SSMD: measured here: HSF1 foci SSMD mean; cell count: measured here: cell number; plate-normalised HSF1 focus index: stronger effect = lower value
[9] = ovarian cancer cell viability with rucaparib, profiling panel, oncology-focused library, rucaparib conditional (AID 1508598); conditions: patient-derived ovarian cancer cells, CellTiter-Glo viability, 144 h, stronger effect = lower value

CN(C)CC(=O)N1CCC(c2ccc(NC(=O)c3ncc(C#N)[nH]3)c(C3=CCCCC3)c2)CC1
active: AC50 [1] 23.5 µM | AC50 [2] 20.9 µM | AC50 [3] 20.9 µM | AC50 [4] 18.7 µM
inactive: outcome [5] | outcome [6]

CCNC(=O)Nc1ccc(-c2nc3c(c(N4CCOC[C@@H]4C)n2)CCN(C2COC2)C3)cc1
active: AC50 [1] 2.95 µM | AC50 [2] 0.332 µM | AC50 [3] 1.32 µM

Nc1ncc(C(=O)NC2CN(C(=O)C3CC3)C2)c2ccc(-c3cccc(F)c3)nc12
inactive: outcome [1] | outcome [7]

COc1ccc(-c2cc3nccn3c(Nc3ncccc3C(N)=O)n2)cc1OC
inactive: plate-normalised HSF1 focus index [8] 0.994
active: AC50 [1] 11.8 µM | AC50 [2] 3.32 µM | AC50 [7] 4.68 µM | AC50 [3] 5.25 µM
-0.302: SSMD [8]
6940: cell count [8]

CC[C@@H]([C@H](C)O)n1ncn(-c2ccc(N3CCN(c4ccc(OCC5CO[C@@](Cn6cncn6)(c6ccc(F)cc6F)C5)cc4)CC3)cc2)c1=O (stereo partly drawn)
active: AC50 [1] 18.6 µM | AC50 [2] 14.8 µM
inactive: outcome [4]

O=C(CCCCCCC(=O)Nc1ccc([C@H]2O[C@@H](CSc3nc(-c4ccccc4)c(-c4ccccc4)o3)C[C@@H](c3ccc(CO)cc3)O2)cc1)NO
active: AC50 [2] 13.2 µM | viability ([9]; at 0.000305 µM, OCI-P5x cells, with rucaparib 20 µM, 100% = cells with rucaparib alone) 97.6% | viability ([9]; at 0.00122 µM, OCI-P5x cells, with rucaparib 20 µM, 100% = cells with rucaparib alone) 90.6% | viability ([9]; at 0.00488 µM, OCI-P5x cells, with rucaparib 20 µM, 100% = cells with rucaparib alone) 90% | viability ([9]; at 0.0195 µM, OCI-P5x cells, with rucaparib 20 µM, 100% = cells with rucaparib alone) 72% | viability ([9]; at 0.0195 µM, OCI-P5x cells, without rucaparib) 79.1% | viability ([9]; at 5 µM, OCI-P5x cells, with rucaparib 20 µM, 100% = cells with rucaparib alone) 21.1%
inactive: outcome [1] | outcome [3] | outcome [5] | outcome [6] | viability ([9]; at 0.000305 µM, OCI-C5x cells, with rucaparib 10 µM, 100% = cells with rucaparib alone) 114% | viability ([9]; at 0.000305 µM, OCI-C5x cells, without rucaparib) 141% | viability ([9]; at 0.000305 µM, OCI-P5x cells, without rucaparib) 111% | viability ([9]; at 0.00122 µM, OCI-C5x cells, with rucaparib 10 µM, 100% = cells with rucaparib alone) 112% | viability ([9]; at 0.00122 µM, OCI-C5x cells, without rucaparib) 131% | viability ([9]; at 0.00122 µM, OCI-P5x cells, without rucaparib) 114% | viability ([9]; at 0.00488 µM, OCI-C5x cells, with rucaparib 10 µM, 100% = cells with rucaparib alone) 115% | viability ([9]; at 0.00488 µM, OCI-C5x cells, without rucaparib) 132% | viability ([9]; at 0.00488 µM, OCI-P5x cells, without rucaparib) 108% | viability ([9]; at 0.0195 µM, OCI-C5x cells, with rucaparib 10 µM, 100% = cells with rucaparib alone) 112% | viability ([9]; at 0.0195 µM, OCI-C5x cells, without rucaparib) 130% | viability ([9]; at 0.0781 µM, OCI-C5x cells, with rucaparib 10 µM, 100% = cells with rucaparib alone) 112% | viability ([9]; at 0.0781 µM, OCI-C5x cells, without rucaparib) 139% | viability ([9]; at 0.0781 µM, OCI-P5x cells, with rucaparib 20 µM, 100% = cells with rucaparib alone) 102% | viability ([9]; at 0.0781 µM, OCI-P5x cells, without rucaparib) 106% | viability ([9]; at 0.313 µM, OCI-C5x cells, with rucaparib 10 µM, 100% = cells with rucaparib alone) 116% | viability ([9]; at 0.313 µM, OCI-C5x cells, without rucaparib) 137% | viability ([9]; at 0.313 µM, OCI-P5x cells, with rucaparib 20 µM, 100% = cells with rucaparib alone) 104% | viability ([9]; at 0.313 µM, OCI-P5x cells, without rucaparib) 109% | viability ([9]; at 1.25 µM, OCI-C5x cells, with rucaparib 10 µM, 100% = cells with rucaparib alone) 110% | viability ([9]; at 1.25 µM, OCI-C5x cells, without rucaparib) 139% | viability ([9]; at 1.25 µM, OCI-P5x cells, with rucaparib 20 µM, 100% = cells with rucaparib alone) 106% | viability ([9]; at 1.25 µM, OCI-P5x cells, without rucaparib) 116% | viability ([9]; at 5 µM, OCI-C5x cells, with rucaparib 10 µM, 100% = cells with rucaparib alone) 128% | viability ([9]; at 5 µM, OCI-C5x cells, without rucaparib) 158% | viability ([9]; at 5 µM, OCI-P5x cells, without rucaparib) 108%
